Values without a mark were called inactive. Where a call stands in place of a potency, no number is given. Calls of active or inactive are those of the source. Unless noted, the call rests on the fitted dose curve; in most records, active means well fitted curve in the direction sought with a large enough effect in the repeat runs; inconclusive means weak or mixed curves; inactive means no such curve, though single readings can be large; an effect the other way counts as inactive or inconclusive.
What was measured:
[1] = qHTS assay for small molecule agonists of the p53 signaling pathway (AID 651631; calls by dose curve; further: nearly all actives have a fitted effect of over 15% in size)
How it was run: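 Readout was fluorescence from the LiveBLAzer FRET substrate, applied for 2 h at room temperature after 16 h compound exposure at 37 °C. Cells were the p53RE-bla HCT-116 line, with beta-lactamase driven by p53 response elements.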

[2] = qHTS assay for small molecules that induce genotoxicity in human embryonic kidney cells expressing luciferase-tagged ATAD5 (AID 651632); further: nearly all actives have a fitted effect of over 15% in size
How it was run: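 Luminescence read-out: after 16 hr compound exposure at 37C, ATAD5-luciferase HEK293T cells received Amplite, 30 min RT, then CCD imaging. A rise in signal marks genotoxic stress.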

[3] = qHTS assay for small molecule agonists of the p53 signaling pathway - cell viability (AID 651633; calls by dose curve; further: series mostly up to about 83 µM; nearly all actives have a fitted effect of over 30% in size)
How it was run: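 Viability counter-read: CellTiter-Glo luminescence (30 min, room temperature) in the same p53RE-bla plates. These plates had been exposed to compounds for 16 h at 37 C.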

[4] = qHTS assay for small molecules that induce genotoxicity in human embryonic kidney cells expressing luciferase-tagged ATAD5 - cell viability (AID 651634; calls by dose curve; further: nearly all actives have a fitted effect of over 25% in size)
How it was run: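 HEK293T ATAD5-luc cells, 2,000/well; compound 15.5 hr, 37C/5% CO2; CellTiter-Fluor 30 min, 37C; fluorescence read.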

[5] = qHTS assay for small molecule disruptors of the mitochondrial membrane potential - cell viability (AID 720634; calls by dose curve;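 further: human HepG2 liver cancer cells; series mostly up to about 83 µM; nearly all actives have a fitted effect of over 20% in size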)
How it was run: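 Luminescence from CellTiter-Glo (ATP content) gave viability in HepG2 cells, read in the same wells as the MMP dye assay after 1 hr compound exposure at 37 C.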

[6] = qHTS assay for small molecule disruptors of the mitochondrial membrane potential (AID 720635); further: potency means the concentration at half of the fitted maximal effect
How it was run: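 Mitochondrial membrane potential tracked with Mito-MPS dye, red aggregates (ex 540/em 590 nm) against green monomers (ex 490/em 535 nm). Compound treatment 1 hr at 37C, dye 30 min in HepG2.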

[7] = qHTS assay to test for compound auto fluorescence at 590 nm (red) in HepG2 cells (AID 720674)
How it was run: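 Red autofluorescence (Ex/Em 540/590 nm, Rose Bengal sodium equivalents) was measured in HepG2 cells, 2,000 per well in MEM plus 10% FBS, plated overnight at 37 C. Readings were taken 1 hr after adding 23 nL compound or DMSO, at 37 C and 5% CO2.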

[8] = qHTS assay to test for compound auto fluorescence at 535 nm (green) in HepG2 cells (AID 720675)
[9] = qHTS assay to test for compound auto fluorescence at 460 nm (blue) in HEK293 cells (AID 720678)
How it was run: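 Auto fluorescence in the blue band was quantified as triamterene equivalency. HEK293 cells were seeded at 2,000/well, dosed after a 4-5 hr attachment, and kept overnight at 37C before the 405/460 nm reading.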

[10] = qHTS assay to test for compound auto fluorescence at 590 nm (red) in HEK293 cells (AID 720679)
How it was run: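 Autofluorescence equivalency to Rose Bengal sodium, 540/590nm, in HEK293 cells exposed overnight to 23 nL compound per well.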

[11] = qHTS assay to test for compound auto fluorescence at 535 nm (green) in HEK293 cells (AID 720680)
[12] = qHTS assay to test for compound auto fluorescence at 535 nm (green) in HEK293 cell free culture (AID 720682)
How it was run: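 Compounds were pin-transferred into cell-free DMEM with 10% FBS, and green fluorescence was read at excitation 485 nm and emission 535 nm. Intensities were expressed as fluorescein-equivalent values.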

[13] = qHTS assay to test for compound auto fluorescence at 590 nm (red) in HepG2 cell free culture (AID 720684)
How it was run: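 No cells present: MEM + 10% FBS only. Compound pinned in, red label read (540/590 nm). Activity = fluorescence equivalent to Rose Bengal sodium.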

[14] = qHTS assay to test for compound auto fluorescence at 460 nm (blue) in HepG2 cell free culture (AID 720685)
How it was run: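 Cell-free plates of MEM plus 10% FBS received 23 nL compound or DMSO vehicle; blue-channel (405/460 nm) intensity scored against triamterene as reference fluorophore.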

[15] = qHTS assay to test for compound auto fluorescence at 535 nm (green) in HepG2 cell free culture (AID 720686)
[16] = qHTS assay to test for compound auto fluorescence at 460 nm (blue) in HepG2 cells (AID 720687)
How it was run: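 Blue-channel autofluorescence (Ex/Em 405/460 nm, triamterene-equivalent) was measured after 1 hr compound exposure at 37 C, 5% CO2. Cells were HepG2, plated overnight at 37 C in MEM plus 10% FBS.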

[17] = biological target: Glucocorticoid receptor (Homo sapiens) (UniProt P04150); test: qHTS assay to identify small molecule agonists of the glucocorticoid receptor (GR) signaling pathway (AID 720691; active means well fitted activation curve with a large enough effect in the signal ratio in the repeat runs, not every such curve was filed as active; inconclusive means weak or mixed curves, or effect the other way; inactive means no such curve, though single readings can be large or run the other way; the % refers to the signal ratio; further: potency means the concentration at half of the fitted maximal effect)
How it was run: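 HeLa GR-bla reporter line; cells pre-incubated 4 h, compound in DMSO 18 h at 37 C; LiveBLAzer B/G FRET substrate 2 h RT; fluorescence intensity read-out.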

[18] = qHTS assay to test for compound auto fluorescence at 460 nm (blue) in HEK293 cell free culture (AID 720681)
How it was run: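 Blue fluorescence (Ex 405/Em 460 nm, triamterene-equivalent) was read immediately after pin transfer of compound or DMSO into medium (DMEM, 10% FBS) without cells.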

[19] = biological target: Glucocorticoid receptor (Homo sapiens) (UniProt P04150); test: qHTS assay to identify small molecule antagonists of the glucocorticoid receptor (GR) signaling pathway (AID 720692; active means well fitted inhibition curve with a large enough effect in the signal ratio in the repeat runs, not every such curve was filed as active; inconclusive means weak or mixed curves, or effect the other way; inactive means no such curve, though single readings can be large or run the other way; the % refers to the signal ratio)
How it was run: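 Read-out: beta-lactamase FRET substrate fluorescence, 2 h at room temperature, in HeLa cells stably carrying a GRE-driven bla reporter. Compounds were co-incubated with 5 nM dexamethasone agonist (final) for 18 h at 37 C.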

[20] = qHTS assay to test for compound auto fluorescence at 590 nm (red) in HEK293 cell free culture (AID 720683)
How it was run: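 Red-channel autofluorescence of compounds in culture medium (DMEM, 10% FBS), no cells, measured at 540/590 nm. Rose Bengal sodium is the reference fluorophore for equivalence.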

Chain of Glucocorticoid receptor (Homo sapiens) (P04150 whole entry, looked up): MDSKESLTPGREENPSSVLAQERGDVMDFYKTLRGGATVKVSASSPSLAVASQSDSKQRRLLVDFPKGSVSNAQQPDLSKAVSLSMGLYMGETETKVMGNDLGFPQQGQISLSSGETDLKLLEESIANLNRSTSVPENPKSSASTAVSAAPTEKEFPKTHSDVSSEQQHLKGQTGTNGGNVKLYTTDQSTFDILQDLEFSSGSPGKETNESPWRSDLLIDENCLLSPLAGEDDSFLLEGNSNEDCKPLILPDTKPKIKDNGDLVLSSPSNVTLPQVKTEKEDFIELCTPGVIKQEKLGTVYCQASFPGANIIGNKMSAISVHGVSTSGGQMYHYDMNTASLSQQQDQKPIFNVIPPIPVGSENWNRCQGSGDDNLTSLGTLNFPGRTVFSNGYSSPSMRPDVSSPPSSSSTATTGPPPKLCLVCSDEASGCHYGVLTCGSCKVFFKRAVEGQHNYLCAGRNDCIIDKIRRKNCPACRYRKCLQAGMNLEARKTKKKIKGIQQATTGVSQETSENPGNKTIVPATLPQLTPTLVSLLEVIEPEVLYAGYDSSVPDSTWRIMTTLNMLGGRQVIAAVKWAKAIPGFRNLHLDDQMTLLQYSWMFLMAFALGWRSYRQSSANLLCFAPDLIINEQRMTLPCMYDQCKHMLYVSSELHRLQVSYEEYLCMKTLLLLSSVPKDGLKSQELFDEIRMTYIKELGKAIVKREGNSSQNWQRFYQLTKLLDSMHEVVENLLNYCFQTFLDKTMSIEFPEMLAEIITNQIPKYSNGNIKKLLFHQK

SMILES	Potency [1]	Potency [2]	Potency [3]	Potency [4]	Potency [5]	Potency [6]	outcome [7]	outcome [8]	Potency [9]	outcome [10]	outcome [11]	outcome [12]	outcome [13]	Potency [14]	outcome [15]	Potency [16]	Potency [17]	Potency [18]	Potency [19]	outcome [20]
CCN(CC)CCNC(=O)c1ccc(NC(C)=O)cc1	inactive	inactive	inactive	inactive	inactive	inactive	inactive	inactive	inactive	inactive	inactive	inactive	inactive	inactive	inactive	inactive	inactive	–	–	–
CC(C)CCCCCCOC(=O)CCCCC(=O)OCCCCCCC(C)C	inactive	inactive	inactive	inactive	–	–	inactive	inactive	inactive	–	inactive	inactive	inactive	inactive	inactive	inactive	inactive	inactive	inactive	–
CCC(=O)OC/C=C/c1ccccc1	inactive	inactive	inactive	–	inactive	inactive	inactive	inactive	–	inactive	inactive	inactive	inactive	inactive	inactive	inactive	inactive	inactive	–	inactive
C[N+](C)(C)CCOC(N)=O	inactive	inactive	inactive	–	inactive	inactive	–	inactive	inactive	inactive	inactive	inactive	inactive	inactive	inactive	inactive	–	inactive	–	–
C=C(C)C(=O)OCCOC(=O)CC(C)=O	inactive	–	inactive	inactive	inactive	inactive	–	inactive	inactive	inactive	inactive	inactive	inactive	inactive	inactive	inactive	inactive	inactive	inactive	–
CC1CC(=O)NN=C1c1ccc(NCC(C)(C)NCC(O)COc2cc(Cl)ccc2C#N)cc1 (stereo not drawn)	inactive	–	inactive	inactive	inactive	–	inactive	inactive	inactive	inactive	inactive	inactive	inactive	inactive	inactive	inactive	inactive	inactive	–	inactive
Cc1cc(O)c2c(O)c3c(O)cccc3cc2c1	inactive	inactive	inactive	inactive	–	–	–	inactive	inactive	–	inactive	inactive	inactive	inactive	inactive	inactive	inactive	inactive	–	inactive
CC1=CC(=O)CC(C)(C)C1(O)/C=C/C(C)=C\C(=O)O (stereo not drawn)	inactive	inactive	inactive	–	inactive	inactive	inactive	inactive	inactive	inactive	inactive	inactive	inactive	inactive	inactive	inactive	inactive	inactive	–	inactive
CNC(=O)N(c1ccccc1)c1ccccc1	inactive	inactive	inactive	inactive	–	–	inactive	inactive	inactive	inactive	inactive	inactive	inactive	inactive	inactive	inactive	–	inactive	–	inactive
O=C(Nc1ccc([N+](=O)[O-])cc1)Nc1ccc([N+](=O)[O-])cc1	inactive	inactive	inactive	inactive	–	422 nM (active)	inactive	inactive	inactive	inactive	inactive	inactive	inactive	inactive	inactive	inactive	inactive	inactive	–	inactive
CC1(C)O[C@@H]2C[C@H]3[C@@H]4CCC5=CC(=O)C=C[C@]5(C)[C@H]4[C@@H](O)C[C@]3(C)[C@]2(C(=O)CO)O1	inactive	–	inactive	inactive	inactive	–	inactive	inactive	inactive	inactive	inactive	inactive	inactive	inactive	inactive	inactive	30.1 nM [inconclusive] (active)	inactive	–	inactive
CCOC(=O)C(C)Oc1ccc(Oc2nc3ccc(Cl)cc3o2)cc1 (stereo not drawn)	inactive	inactive	inactive	inactive	–	inactive	inactive	inactive	inactive	–	inactive	inactive	inactive	inactive	inactive	inactive	inactive	inactive	–	inactive
COc1ccccc1N=Nc1c(S(=O)(=O)O)cc2cc(S(=O)(=O)O)cc(NC(C)=O)c2c1O	inactive	inactive	inactive	–	inactive	–	inactive	inactive	inactive	inactive	inactive	inactive	inactive	inactive	inactive	inactive	inactive	inactive	inactive	inactive
CC(C)C(=O)O	inactive	inactive	inactive	–	–	–	inactive	inactive	inactive	inactive	inactive	inactive	inactive	inactive	inactive	inactive	inactive	–	–	inactive
